Source: PubChem BioAssay AID588342 (National Center for Advancing Translational Sciences (NCATS), 2011)
Among all 360,000 compounds or so, about 25,000 (6.9%) were called active. Inconclusive results (about 9%) are left out. Only a selection was taken, and actives are over-represented in it overall. A number with no mark means an inactive call. Calls come from the whole dose curve; as a rule, active = well fitted inhibition curve with a large enough effect; inconclusive = small, poorly fitted or top-dose-only effect; inactive = flat fitted curve, though single readings scatter.

Biological target: Luciferin 4-monooxygenase (Photinus pyralis) (UniProt P08659)
Sequence (P08659 whole entry, looked up): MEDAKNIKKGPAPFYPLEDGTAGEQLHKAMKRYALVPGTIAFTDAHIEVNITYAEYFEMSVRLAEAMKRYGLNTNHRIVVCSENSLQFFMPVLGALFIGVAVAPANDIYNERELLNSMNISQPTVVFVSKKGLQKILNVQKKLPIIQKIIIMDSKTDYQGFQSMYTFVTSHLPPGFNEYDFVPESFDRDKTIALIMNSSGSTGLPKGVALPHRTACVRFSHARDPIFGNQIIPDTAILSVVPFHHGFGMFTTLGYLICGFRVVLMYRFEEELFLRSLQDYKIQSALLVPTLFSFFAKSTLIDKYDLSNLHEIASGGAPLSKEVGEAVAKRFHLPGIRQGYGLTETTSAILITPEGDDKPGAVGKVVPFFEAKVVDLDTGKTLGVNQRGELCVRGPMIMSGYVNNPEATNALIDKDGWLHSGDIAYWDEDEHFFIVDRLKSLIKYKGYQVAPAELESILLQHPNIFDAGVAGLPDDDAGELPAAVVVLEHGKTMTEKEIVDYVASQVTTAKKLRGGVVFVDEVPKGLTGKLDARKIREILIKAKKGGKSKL
Experiment: qHTS profiling assay for firefly luciferase inhibitor/activator using purifed enzyme and Km concentrations of substrates (counterscreen for miR-21 project); note: nearly all actives have a fitted effect of over 55% in size;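 for activity change, negative = inhibition: plate controls were vehicle for no effect and reference inhibitor for full effect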
Conditions: purified FLuc, luminescence inhibition; series mostly up to 57.5 µM; activity change, negative = inhibition: at the top concentration
Summary of the method: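 Purified P. pyralis luciferase, 10 nM final, with Km-level 10 uM D-luciferin and 10 uM ATP in 50 mM Tris acetate pH 7.5, 10 mM Mg acetate, 0.01% Tween-20, 0.05% BSA; 6-point qHTS titration about 60 µM downward; luminescence read.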
Potency is the fitted concentration of half-maximal effect.

SMILES | Potency | activity change, negative = inhibition
CCc1cccc2c(C#N)cn(CC(=O)N3CCOCC3)c12 | – | -0.188%
CC(=O)Oc1ccccc1C(=O)Nc1ncc([N+](=O)[O-])s1 | 6.75 µM (active) | –
Cc1ccc(NN=C2C(=O)OC(C)(C)OC2=O)c(C)c1 | 9.53 µM (active) | –
CCC(=NCCc1ccccc1)c1c(O)n(C2CCCCC2)c(=O)[nH]c1=O | – | -0.859%
COc1ccc(NC(=O)Nc2cccc3cccnc23)cc1 | 1.9 µM (active) | –
C=CCN(CC=C)C(=O)Nc1ccc(OCC)cc1 | – | -16.5%
Cc1ccnc(-n2c(C)cc(/C=C3\C(=O)NC(=S)N(C)C3=O)c2C)c1 | 7.57 µM (active) | –
COC(=O)C1=C(c2ccc(F)cc2OCc2ccccc2)C[C@@H]2CC[C@H]1N2C(=O)NCc1ccc(OC)c(OC)c1 | – | 0.248%
Cc1ccc(C(C)C)c(OCC(=O)N2CCN(CC(=O)N3CCOCC3)CC2)c1 | – | -0.447%
COCCNC(=O)CN1C2CCC1CC(O)(c1cccnc1)C2 (centres undefined) | – | 0.105%
COc1ccc(Br)cc1CNCCc1cccc(Cl)c1 | – | 0.615%
c1cc2c(cc1CCNC1CCCCCC1)OCO2 | – | 4.17%
Cc1nn(-c2ccccc2)c(C)c1NC(=O)COC(=O)Cc1ccccc1 | – | 3.9%
COC(=O)C1=C(c2ccc(Cl)c(C(F)(F)F)c2)C[C@@H]2CC[C@H]1N2C(=O)NC(C)C | – | 2.4%
CCOC(=O)C1=C(C)OC(N)=C(C(=O)OC)C12C(=O)Nc1ccc(Br)cc12 (centres undefined) | – | 7.3%
CCN(CC)P(=O)(Oc1cccc(C)c1)N(CC)CC | – | 2.83%
c1ccc2sc(C3CCCNC3)nc2c1 (centres undefined) | – | -2.06%
COC(=O)C1=C(c2ccc(F)cc2OCc2ccccc2)C[C@@H]2CC[C@H]1N2C(=O)NCc1ccc(Cl)cc1 | – | -0.957%
CC1(C)Cc2c(C#N)c(N3CCNCC3)nc(-c3ccco3)c2CS1 | – | -1.07%
CN(C)C(=O)Oc1ccc(OCc2cccc[n+]2C)cc1 | – | 5.09%
Cc1cc(/C=C2/C(=O)NC(=O)N(Cc3ccco3)C2=O)c(C)n1-c1ccc(C(=O)O)cc1 | – | -2.68%
O=C1NC(=O)N(CCc2ccc(F)cc2)C(=O)/C1=C/C=C/c1ccccc1 | – | -1.25%

SMILES | Potency | activity change, negative = inhibition
C=CCN1C(=O)NC(=O)/C(=C/c2ccc(OCC(=O)Nc3ccc(C)cc3)cc2)C1=O | 21.3 µM (active) | –
Cc1cc(C(=O)OCC(=O)Nc2c(F)cccc2F)c(C)n1C1CC1 | – | 2.98%
Cc1ccc(-n2c(/C=C/c3cccc(C(F)(F)F)c3)nc3ccccc3c2=O)cc1 | – | 2.96%
CCOC(=O)c1c(-c2ccccc2)oc2ccc(OC(=O)N(C)C)cc12 | – | 1.44% [at 2.3 µM]
Cc1cccc(Cn2cccc(C(=O)Nc3ccc4c(c3)OCCO4)c2=O)c1 | 15.1 µM (active) | –
COc1cccc(N2C(=O)NC(=O)/C(=C\c3cn(C)c4ccccc34)C2=O)c1 | – | -6.34%
Cc1ccc(-c2nc3ccccc3c(=O)n2-c2ccc(Br)cn2)cc1 | – | 2.91%
COc1ccc(C(=O)C2CN(C)CC2C(=O)c2ccc(OC)cc2)cc1 (centres undefined) | – | -0.072%
CCC(=NCc1ccco1)c1c(O)n(Cc2ccccc2)c(=O)[nH]c1=O | – | 9.59%
COC(=O)C1=C(c2ccc(F)cc2F)C[C@@H]2CC[C@H]1N2C(=O)NC1CC1 | – | -0.733%
COC(=O)C1=C(c2ccc(Cl)c(C(F)(F)F)c2)C[C@@H]2CC[C@H]1N2C(=O)NC1CC1 | – | -0.397%
COc1cc(-n2c(=S)[nH]c3ccc(C)cc3c2=O)c(Cl)cc1Cl | – | -15%
O=C(O)COc1ccccc1/C=C1\C(=O)NC(=O)N(CCC2=CCCCC2)C1=O | – | 0.408%
COC(=O)C1=C(c2cccc(OCc3ccccc3)c2)C[C@@H]2CC[C@H]1N2C(=O)NNCc1ccccc1 | – | -1.66%
CC(C)(C)c1ccc(OC(=O)N2CCCCC2)cc1 | 10.7 µM (active) | –
O=C1C2(Cl)C3(Cl)C4(Cl)C(Cl)(Cl)C5(Cl)C3(Cl)C1(Cl)C5(Cl)C24Cl (centres undefined) | – | 3.33%
CC(=O)Cc1ccc(OC(C)C)cc1 | – | 4.48%
Cc1ccc(Cn2nnnc2CN2CCC(n3nnc4ccccc43)CC2)cc1 | – | 0.191%
CN1CCN(c2cc(N3CCNCC3)ccc2[N+](=O)[O-])CC1 | – | 5.49%
Cn1c(O)c(C=Nc2ccc3c(c2)CCC3)c(=O)n(C)c1=O | 3.38 µM (active) | –
CCC12CCN(CCc3ccccc3)CC1Oc1c(O)cccc12 (centres undefined) | – | 6.79%
COC(=O)C1=C(c2ccc(F)cc2OCc2ccccc2)C[C@@H]2CC[C@H]1N2C(=O)NCc1ccc2[nH]ccc2c1 | – | -0.247%
